Test results taken from PubChem BioAssay (NCI).
About 83,000 compounds went through this panel and 20% of them were active in at least one assay; those are over-represented in the sample as a whole.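 Testing used 96-well plates and a 48-hour single-concentration exposure. Example: -40 means 40% of the starting cells died.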 Unmarked numbers belong to inactive results. Active and inactive are the calls of the source. The calls were made as follows: active = growth percent below 10; inactive = the rest.

These compounds were tested on NCI-H23 lung (assay: NCI-60 one-dose screen, 48 h (100 = growth as untreated, 0 = no growth, -100 = all killed)). Conditions: 10 µM unless noted.

| SMILES | growth |
| --- | --- |
| O=C(Nc1cccc(-n2cc(-c3ccncc3)c(-c3ccc(O)c(Cl)c3)n2)c1)Nc1ccc(Cl)c(C(F)(F)F)c1 | 1.11% (active) |
| CCOc1ccccc1C(=O)OCC(=O)Nc1cccc(S(=O)(=O)N(C)C)c1 | 101% |
| Cn1c(N)c(N=O)c(=O)[nH]c1=O | 104% |
| Cc1nn(-c2ccc(Br)cc2)c2nc3c(nc12)C(=O)C(=O)c1ccccc1-3 | 87.2% |
| Cc1nn(-c2ccccc2)c2nc(Cl)c(/C=C/C(=O)c3ccccc3)c(-c3ccccc3)c12 | 102% |
| S=C(Nc1ccc(C2=NCCN2)cc1)Nc1ccc(C2=NCCN2)cc1 | 82.7% |
| COc1ccc(C(=O)/C=C/c2c(Cl)nc3c(c(C)nn3-c3ccccc3)c2-c2ccc(Br)cc2)cc1 | 105% |
| O=C1c2ccccc2-c2c1nc1ccccc1[n+]2[O-] | 102% |
| Cc1c(C(N)=O)sc2c1c(=O)n(Cc1ccccc1)c1nnc(S(=O)(=O)CC(=O)Nc3ccc(Cl)cc3)n21 | 43.2% |
| OCCOc1c(Cl)cc(Cl)cc1Cl | 101% |
| O=C1Nc2ccc(F)cc2/C1=C/c1nc(-c2ccc(F)cc2)n2ccccc12 | 104% |
| CCOC(=O)C(C(C)=O)c1nc2sc3cc(Cl)ccc3n2c(=N)c1C#N (stereo unspecified) | 78.2% |
| Cc1nn(-c2ccc(Cl)cc2)c2nc3c(nc12)c(=O)oc1ccccc13 | 100% |
| Cc1nn(-c2ccccc2)c2ncc3c(c12)C(=O)N(Cc1ccccc1)C3=O | 63.9% |
| OC(CCC(O)(c1ccccc1)c1ccccc1)(c1ccccc1)c1ccccc1 | 80% |
| S=C(c1ccccc1)N1CCN(c2cccc(Cl)c2)CC1 | 101% |
| COc1cc(OC)c2cc(C(=O)O)c(=O)oc2c1 | 96.8% |
| Cc1c(C(N)=O)sc2ncn(Cc3ccccc3)c(=O)c12 | 101% |
| O=C1CN(CO)C(=O)CN1CO | 103% |

| SMILES | growth |
| --- | --- |
| O=C(COC(=O)[C@H](C[Se][Se]C[C@H](NC(=O)c1ccc(Br)cc1F)C(=O)OCC(=O)c1ccc(F)cc1)NC(=O)c1ccc(Br)cc1F)c1ccc(F)cc1 | -37.3% (active) |
| CCOC(=O)C1C(=O)OC2CCCCC21 (stereo unspecified) | 101% |
| COC(=O)[C@]1(CCSC)N[C@H](c2cn(-c3ccccc3)nc2C)[C@@H]2C(=O)N(c3ccccc3)C(=O)[C@@H]21 | 94.9% |
| Cc1c(C(N)=O)sc2c1c(=O)n(Cc1ccccc1)c1nnc(SCC(=O)Nc3ccc(Cl)cc3)n21 | 57.7% |
| O=C1OC(c2ccc(-c3ccccc3)cc2)=C/C1=C/c1cccs1 | 88.6% |
| Oc1ccccc1/C=N\Nc1ccccc1 | 87.5% |
| CCCCn1c(Cc2ccc(Cl)cc2)nc2cc(OC)c(OC)cc2c1=O | 74.6% |
| Cn1[nH]cc(/C=N/C(N)=O)c1=O | 104% |
| Cc1[nH]n(C(N)=S)c(=O)c1N=Nc1ccc(F)c(Cl)c1 | 102% |
| CCSc1nnc2n(Cc3ccccc3)c(=O)c3c(C)c(C(N)=O)sc3n12 | 110% |
| Cc1cc(C)c(OC(=O)CSc2nc3ccccc3c(=O)n2CCc2ccccc2)cc1C | 101% |
| NC(=O)SCC(=O)Nc1ccccc1-c1ccccc1 | 97.2% |
| Cc1nn(-c2ccc(Cl)cc2)c2nc3c(nc12)C(=O)C(=O)c1ccccc1-3 | 75.5% |
| O=C(c1ccccc1)c1ccccc1Cl | 100% |
| COc1cc(OC)c2sc(-c3ccc(-n4cncc4-c4ccc(N)cc4)cc3)nc2c1 | 101% |
| O=C(CSc1nc2c(n1Nc1ccccc1)-c1ccccc1SC2)Nc1nc(-c2ccc(Cl)cc2)cs1 | 53% |
| CN=C(NC)N/N=C(C)\C=N\NC(=NC)NC | 104% |
| OC(Cc1cccnc1)c1ccccc1 (stereo unspecified) | 103% |
| N#Cc1c(N2CCOCC2)nc2sc3cc(Cl)ccc3n2c1=N | 88.2% |

These compounds were tested on NCI-H226 lung in the same assay as above. Conditions: 10 µM unless noted.

| SMILES | growth |
| --- | --- |
| O=C(Nc1cccc(-n2cc(-c3ccncc3)c(-c3ccc(O)c(Cl)c3)n2)c1)Nc1ccc(Cl)c(C(F)(F)F)c1 | 20.2% |
| CCOc1ccccc1C(=O)OCC(=O)Nc1cccc(S(=O)(=O)N(C)C)c1 | 100% |
| Cn1c(N)c(N=O)c(=O)[nH]c1=O | 106% |
| Cc1nn(-c2ccc(Br)cc2)c2nc3c(nc12)C(=O)C(=O)c1ccccc1-3 | 96.9% |
| Cc1nn(-c2ccccc2)c2nc(Cl)c(/C=C/C(=O)c3ccccc3)c(-c3ccccc3)c12 | 89.7% |
| S=C(Nc1ccc(C2=NCCN2)cc1)Nc1ccc(C2=NCCN2)cc1 | 86.8% |
| COc1ccc(C(=O)/C=C/c2c(Cl)nc3c(c(C)nn3-c3ccccc3)c2-c2ccc(Br)cc2)cc1 | 97.3% |
| O=C1c2ccccc2-c2c1nc1ccccc1[n+]2[O-] | 106% |
| Cc1c(C(N)=O)sc2c1c(=O)n(Cc1ccccc1)c1nnc(S(=O)(=O)CC(=O)Nc3ccc(Cl)cc3)n21 | -4.71% (active) |
| OCCOc1c(Cl)cc(Cl)cc1Cl | 111% |
| O=C1Nc2ccc(F)cc2/C1=C/c1nc(-c2ccc(F)cc2)n2ccccc12 | 110% |
| CCOC(=O)C(C(C)=O)c1nc2sc3cc(Cl)ccc3n2c(=N)c1C#N (stereo unspecified) | 43% |
| Cc1nn(-c2ccc(Cl)cc2)c2nc3c(nc12)c(=O)oc1ccccc13 | 128% |
| Cc1nn(-c2ccccc2)c2ncc3c(c12)C(=O)N(Cc1ccccc1)C3=O | -14.2% (active) |
| OC(CCC(O)(c1ccccc1)c1ccccc1)(c1ccccc1)c1ccccc1 | 86.6% |
| S=C(c1ccccc1)N1CCN(c2cccc(Cl)c2)CC1 | 99.3% |
| COc1cc(OC)c2cc(C(=O)O)c(=O)oc2c1 | 96.8% |
| Cc1c(C(N)=O)sc2ncn(Cc3ccccc3)c(=O)c12 | 96.8% |
| O=C1CN(CO)C(=O)CN1CO | 113% |

| SMILES | growth |
| --- | --- |
| O=C(COC(=O)[C@H](C[Se][Se]C[C@H](NC(=O)c1ccc(Br)cc1F)C(=O)OCC(=O)c1ccc(F)cc1)NC(=O)c1ccc(Br)cc1F)c1ccc(F)cc1 | -73.2% (active) |
| CCOC(=O)C1C(=O)OC2CCCCC21 (stereo unspecified) | 113% |
| COC(=O)[C@]1(CCSC)N[C@H](c2cn(-c3ccccc3)nc2C)[C@@H]2C(=O)N(c3ccccc3)C(=O)[C@@H]21 | 99.7% |
| Cc1c(C(N)=O)sc2c1c(=O)n(Cc1ccccc1)c1nnc(SCC(=O)Nc3ccc(Cl)cc3)n21 | 9.97% (active) |
| O=C1OC(c2ccc(-c3ccccc3)cc2)=C/C1=C/c1cccs1 | 63.6% |
| Oc1ccccc1/C=N\Nc1ccccc1 | 39.4% |
| CCCCn1c(Cc2ccc(Cl)cc2)nc2cc(OC)c(OC)cc2c1=O | 66.4% |
| Cn1[nH]cc(/C=N/C(N)=O)c1=O | 111% |
| Cc1[nH]n(C(N)=S)c(=O)c1N=Nc1ccc(F)c(Cl)c1 | 87% |
| CCSc1nnc2n(Cc3ccccc3)c(=O)c3c(C)c(C(N)=O)sc3n12 | 93.8% |
| Cc1cc(C)c(OC(=O)CSc2nc3ccccc3c(=O)n2CCc2ccccc2)cc1C | 84.8% |
| NC(=O)SCC(=O)Nc1ccccc1-c1ccccc1 | 117% |
| Cc1nn(-c2ccc(Cl)cc2)c2nc3c(nc12)C(=O)C(=O)c1ccccc1-3 | 65.2% |
| O=C(c1ccccc1)c1ccccc1Cl | 105% |
| COc1cc(OC)c2sc(-c3ccc(-n4cncc4-c4ccc(N)cc4)cc3)nc2c1 | 98.7% |
| O=C(CSc1nc2c(n1Nc1ccccc1)-c1ccccc1SC2)Nc1nc(-c2ccc(Cl)cc2)cs1 | 92% |
| CN=C(NC)N/N=C(C)\C=N\NC(=NC)NC | 98.8% |
| OC(Cc1cccnc1)c1ccccc1 (stereo unspecified) | 107% |
| N#Cc1c(N2CCOCC2)nc2sc3cc(Cl)ccc3n2c1=N | 88.3% |
